Measurements: PubChem BioAssay AID489043 (National Center for Advancing Translational Sciences (NCATS), 2010)
Results filed as inconclusive are left out. The source made the active and inactive calls. Calls come from the whole dose curve; as a rule, active = well fitted activation curve with a large enough effect; inconclusive = small, poorly fitted or top-dose-only effect; inactive = flat fitted curve, though single readings scatter.

What follows are molecules tested against Relaxin receptor 2 (Homo sapiens) (UniProt Q8WXD0) (assay: qHTS Assay for Agonists of the Relaxin Receptor RXFP1: RXFP2 Hit Validation). Details: HEK293 RXFP2 cAMP TR-FRET, 30 min; series mostly up to 115 µM.
How it was run: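 HEK293 cells expressing RXFP2, cultured 16-24 hr, treated 30 min at 37C with compounds plus PDE4 inhibitor Ro 20174. cAMP measured by HTRF TR-FRET; EC50 from Hill fits, normalized to buffer and 29 nM porcine relaxin.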
Note: nearly all actives have a fitted effect of over 65% in size.
Potency is the fitted concentration of half-maximal effect.

Sequence of Relaxin receptor 2 (Homo sapiens) (Q8WXD0 whole entry, looked up): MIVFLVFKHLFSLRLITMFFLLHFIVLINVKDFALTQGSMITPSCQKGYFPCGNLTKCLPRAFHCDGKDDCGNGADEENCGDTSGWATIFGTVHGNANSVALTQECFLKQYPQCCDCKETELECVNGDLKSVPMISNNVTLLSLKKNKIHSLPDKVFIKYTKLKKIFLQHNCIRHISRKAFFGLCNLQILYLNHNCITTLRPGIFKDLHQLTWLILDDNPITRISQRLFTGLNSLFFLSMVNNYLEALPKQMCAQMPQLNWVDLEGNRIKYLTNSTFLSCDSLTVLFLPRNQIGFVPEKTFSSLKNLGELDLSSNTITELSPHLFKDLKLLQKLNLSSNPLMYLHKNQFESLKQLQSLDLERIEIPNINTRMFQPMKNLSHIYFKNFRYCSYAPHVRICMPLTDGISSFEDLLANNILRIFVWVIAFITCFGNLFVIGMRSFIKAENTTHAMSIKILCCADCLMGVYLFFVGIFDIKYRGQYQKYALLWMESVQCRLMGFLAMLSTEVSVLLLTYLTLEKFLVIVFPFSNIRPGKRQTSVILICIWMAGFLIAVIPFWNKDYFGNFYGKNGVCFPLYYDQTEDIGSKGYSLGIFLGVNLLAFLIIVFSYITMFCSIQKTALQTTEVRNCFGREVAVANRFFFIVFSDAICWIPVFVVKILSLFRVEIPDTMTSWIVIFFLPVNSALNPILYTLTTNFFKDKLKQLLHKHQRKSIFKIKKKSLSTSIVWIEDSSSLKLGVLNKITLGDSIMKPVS

Row | SMILES | Potency
1 | CCCCn1c(SCC(=O)N2CCOCC2)nc2c1c(=O)n(C)c(=O)n2C | 38.9 µM (active)
2 | COc1cccc(CNC(=O)c2ccc(CS(=O)Cc3ccc(C)cc3)o2)c1 (stereo not drawn) | inactive
3 | Cc1cc(C)n(C(=O)CCCn2cc([N+](=O)[O-])cn2)n1 | inactive
4 | CN(C)c1ccc(NC(=O)C2C3C=CC(C3)C2C(=O)O)cc1 (stereo not drawn) | inactive
5 | O=C(Nc1ccccc1C(=O)O)c1ccc(NC(=O)C2CC2)cc1 | inactive
6 | CCOC(=O)CNC(=O)CSc1ccc2nnc(-c3cccnc3)n2n1 | inactive
7 | O=C(Nc1ccccc1C(=O)NCCc1ccccc1)c1ccco1 | inactive
8 | COc1ccc(S(=O)(=O)N2CCOCC2)cc1NC(=O)CSc1ncnc2ccccc12 | 24.5 µM (active)
9 | Cc1nnc(Nc2ccc(S(N)(=O)=O)cc2)c2ccccc12 | 34.6 µM (active)
10 | COc1ccc(NC(=O)CCCc2nnc3n(C)c(=O)c4sccc4n23)cc1 | 34.6 µM (active)
11 | Cn1c2ccccc2c2nnc(SCC(=O)Nc3cccc(C(=O)O)c3)nc21 | 30.9 µM (active)
12 | COC(=O)c1nc2ccc(N3CCOCC3)cc2c(C)c1C(=O)OC | 38.9 µM (active)
13 | CC(=O)Nc1c2c3c(cccc3n(C)c1=O)C(=O)c1ccccc1-2 | inactive
14 | COc1cccc(C(=O)CSc2nnc(-c3cc(OC)cc(OC)c3)o2)c1 | 10.9 µM (active)
15 | NS(=O)(=O)c1ccc(CCNC(=O)C2CCN(c3ncnc4c3nc3n4CCCCC3)CC2)cc1 | 38.9 µM (active)
16 | CC(C)n1cnc2c(N(C)c3cccc(Cl)c3)nc(N(CCO)CCO)nc21 | inactive
17 | CC(C)C(=O)Nc1ccc(Nc2ccccc2)cc1 | inactive

Row | SMILES | Potency
18 | Cc1cccc2cc(C#N)c(SCC(=O)NCc3cccs3)nc12 | 19.4 µM (active)
19 | Cn1c(=O)c2c(ncn2CC(=O)NC2CCCCC2)n(C)c1=O | 48.9 µM (active)
20 | COc1ccc(CN2C(=O)c3cccnc3C2=O)cc1S(=O)(=O)NC1CCCCC1C (stereo not drawn) | 15.5 µM (active)
21 | O=C(Oc1ccccc1)Oc1ccc2c(c1)oc(=O)c1ccccc12 | 19.4 µM (active)
22 | O=c1oc2cc(O)c(Cl)cc2c2ccccc12 | 6.9 µM (active)
23 | CN(C)c1ccc2nc3c(=O)[nH]c(=O)nc-3n(CC(O)C(O)C(O)CO)c2c1 (stereo not drawn) | inactive
24 | COC(=O)c1c(N2C(=O)CC(Sc3ncccc3C(=O)O)C2=O)sc(C)c1C (stereo not drawn) | inactive
25 | CCc1ccc2n(-c3ccc(OC)cc3)c([S-])c(C(=O)Nc3cc(C)cc(C)c3)[n+]2c1 | 30.8 µM (active)
26 | O=C(NC1CCCCCC1)c1cc2c(=O)n3ccccc3nc2s1 | 38.9 µM (active)
27 | Cc1cc(C)c(NC(=O)CS(=O)CC(=O)Nc2ccc(F)cc2F)c(C)c1 (stereo not drawn) | inactive
28 | Cc1cccn2c(=O)c(/C=C3\SC(=S)NC3=O)c(NCCCN3CCOCC3)nc12 | 4.35 µM (active)
29 | O=C(O)c1ccc(N2C(=O)c3cccc4c(C(=O)O)ccc(c34)C2=O)cc1 | 47.3 µM (active)
30 | CCN(CC)S(=O)(=O)c1ccc2c(c1)nc(SCc1nc3ccsc3c(=O)[nH]1)n2CC | 0.275 µM (active)
31 | COc1ccc(CCn2c(=N)c(C(=O)NCC3CCCO3)cc3c(=O)n4cccc(C)c4nc32)cc1 (stereo not drawn) | inactive
32 | CCOC(=O)N1CCN(S(=O)(=O)c2c(C)nc3scc(C)n3c2=O)CC1 | 30.9 µM (active)
33 | COc1ccc(C(=O)Nc2ccc(Cl)cc2C(=O)NCc2ccco2)cc1 | 42.1 µM (active)
